Assay results taken from PubChem BioAssay AID1850 (Southern Research Specialized Biocontainment Screening …, 2009).
The whole screen tested about 310,000 compounds, of which about 1,000 (0.32%) were called active. These entries were drawn from the full list. Potency and affinity values are given separately. A number with no mark means an inactive call. No rule for the calls is given here.

Experiment: PhoP regulon inhibitors, Salmonella typhi PhoP promoter GFP reporter, confirmatory (AID 1850);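 also: 0% = induced wells with vehicle and 100% = uninduced wells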
Conditions: fluorescence, 4 h, at 50 µM, active compounds read high

SMILES | inhibition [%]
COc1cc(Nc2nc3ccccc3nc2NS(=O)(=O)c2ccc([N+](=O)[O-])cc2)cc(OC)c1OC | 6.03
CN(Cc1ccccc1)CC(O)COc1ccc(CNCCc2cccnc2)cc1 (configuration not stated) | 9.53
Cc1ncc(CCl)c2c1OC(C)(C)OC2 | 5.02
COc1ccc(NC(=O)NCc2cccnc2)c(OC)c1 | -7.58
O=C(Cc1ccccc1)Nc1nccs1 | -0.57
Cc1cc(OC(C)C(=O)N2C[C@H]3C[C@@H](C2)c2cccc(=O)n2C3)c2c(C)c(C)c(=O)oc2c1 (some centres not stated) | -6.28
CC(C)Cc1nnc(NC(=O)CCC(=O)N2CCN(c3ccccn3)CC2)s1 | -13
O=[N+]([O-])c1cccnc1NCCc1c[nH]c2ccccc12 | -3.53
Cc1cc(NC(=O)CSCC(=O)N2CCN(c3cccc(C(F)(F)F)c3)CC2)no1 | 6.28
C/C(=N/NC(=O)C(O)(c1ccccc1)c1ccccc1)c1ccc([N+](=O)[O-])o1 | -14
O=C(CN1CCCCCCC1)N/N=C/c1ccc([N+](=O)[O-])o1 | 8.07
O=C(N/N=C/C=C/c1ccccc1[N+](=O)[O-])c1cccs1 | -2.89
NC(=O)N/N=C/c1ccc([N+](=O)[O-])o1 | 1.06
O=C(N/N=C/C=C/c1ccc([N+](=O)[O-])cc1)c1cccs1 | 6.74
CCOC(=O)N/N=C(\C)c1ccc(C)o1 | -8.47
CCCC(=O)Nc1ccc(C(=O)N/N=C/c2ccc([N+](=O)[O-])o2)cc1 | 14.4
O=C(N/N=C/c1ccc([N+](=O)[O-])o1)c1ccc2c(c1)OCO2 | 3.54
COc1ccc(C2C(C(C)=O)=C(O)C(=O)N2Cc2ccccc2)c(OC)c1 (configuration not stated) | -1.09
Cc1ccc([C@@H]2[C@@H]3C(=O)N(C)C(=O)[C@@H]3[C@]3(Cc4ccccc4)C(=O)N(Cc4ccccn4)CC(=O)N23)o1 | 5.99
COc1ccccc1N1CCN(C2CCCN(C(=O)c3cc(C4CC4)on3)C2)CC1 (configuration not stated) | -1.91
O=C(C[n+]1cc(-c2ccccc2)n2c1CCCCC2)c1ccc(Br)cc1 | -5.28
CCOC(=O)N1CCN(C(=O)c2cn(CC)c3ccc(S(=O)(=O)N4CC(C)CC(C)C4)cc3c2=O)CC1 (configuration not stated) | -8.02
O=C(COC(=O)CCN=C1NS(=O)(=O)c2ccccc21)NC1CCCCCCC1 | 2.68
COc1cccc(NC(=S)NC(=O)Cc2ccc(Cl)cc2)c1 | -3.77
CCOC(=O)N/N=C/c1ccc(C)o1 | -0.31

SMILES | inhibition [%]
COC(=O)N/N=C/c1ccc([N+](=O)[O-])o1 | 10.7
Cc1ccc2c(c1)C(=O)CC(O)(C(F)(F)F)O2 (configuration not stated) | -10.7
COc1ccc(OC(=O)c2cc3ccccc3o2)cc1 | 3.29
O=C(Nc1ccccc1)c1ccc(OC(=O)c2cc3ccccc3o2)cc1 | 1.84
CC(=O)Nc1cccc(C(=O)Nc2cccnc2)c1 | 5.55
Nc1cn(C2OC(CO)C(O)C2O)c(=O)[nH]c1=O (configuration not stated) | 5.11
CC(=O)OCC1OC(n2cc(F)c(=O)[nH]c2=O)C(OC(C)=O)C1OC(C)=O (configuration not stated) | -1.38
COc1ccccc1N1CCN(c2ccc(Cl)nn2)CC1 | 8.78
Cc1ccc(C(=O)N/C(=C\c2ccccc2)C(=O)NCCCn2ccnc2)cc1 | -1.23
NC1=NC[C@@H](Cc2ccc(O)cc2)N1CCC12CC3CC(CC(C3)C1)C2 | -4.88
NCCCC[C@H]1CN=C(N)N1CCC12CC3CC(CC(C3)C1)C2 | 27.2
NC1=NC[C@H](Cc2ccc(O)cc2)N1CCc1cccc(F)c1 | -13.5
NC1=NC[C@@H](Cc2ccc(O)cc2)N1CCc1cccc2ccccc12 | -7.1
COc1ccccc1N1CCN(C(=O)Cn2nc(C(F)(F)F)c3c2CCC3)CC1 | -10.5
COc1cccc(C(=O)Nc2ccc(NC(=O)Cc3ccccc3)cc2)c1 | -3.24
CC(NCc1ccncc1)C12CC3CC(CC(C3)C1)C2 (configuration not stated) | 2.47
CC(CC12CC3CC(CC(C3)C1)C2)NCc1ccccc1O (configuration not stated) | 0.38
NS(=O)(=O)c1cccc(NC(=O)CC23CC4CC(C2)CC(CC(=O)Nc2cccc(S(N)(=O)=O)c2)(C4)C3)c1 | 4.03
c1ccc(CN2CCC(Nc3nc(-c4cccnc4)nc4ccccc34)CC2)cc1 | 1.57
c1ccc(CNc2nc(-c3cccs3)nc3ccccc23)cc1 | -0.13
c1ccc(CN2CCC(Nc3ncnc4sccc34)CC2)cc1 | -4.42
c1ccc(-c2nc(NC3CCCC3)c3ccccc3n2)cc1 | 3.11
O=C1N(CN2CCC3(CC2)OCCO3)c2ccccc2C12OCCCO2 | 1.71
Cc1ccc(NC(=O)N2CCN(c3ncccc3C(F)(F)F)CC2)cc1 | 1.6
C=CCNC(=O)C1CC(=O)N(c2ccc(OCc3ccccc3Cl)cc2)C1 (configuration not stated) | 0.85

SMILES | inhibition [%]
COc1ccc(C2NC(=O)Cc3cc(OC)c(OC)cc32)cc1OC (configuration not stated) | -3.77
Nc1ccc(C(=O)OCc2nc3c(ccc4ccccc43)[nH]2)cc1 | 0.78
Cc1cccc(OCc2nc(C#N)c(NCCN(C)C)o2)c1 | -1.98
CN(C)CCNc1oc(COc2ccc(Cl)cc2)nc1C#N | 8.61
Cc1ccc(S(=O)(=O)N2CCCC(C(=O)NCCc3ccc(S(N)(=O)=O)cc3)C2)cc1 (configuration not stated) | -14.1
COc1ccc(-c2cc(C(=O)N(C)Cc3ccccc3F)c3ccccc3n2)cc1OC | -13.2
CCCn1nnc(NC(=S)NC(=O)/C=C/c2ccco2)n1 | -16
CC1=NN(c2nc3ccccc3[nH]2)C(=O)/C1=C/N(C)C | -13.6
Cc1nn(-c2nc3ccccc3[nH]2)c(=O)c2ccccc12 | -19.2
CN1CC(C(=O)c2ccc(F)cc2)C(c2c(F)cccc2Cl)C1 (configuration not stated) | 7.43
CCOC(=O)c1ccccc1NC(=O)CSc1nnc(C(C)C)n1CC | 1.44
CC(C)C[C@H](NC(=O)NCc1ccccc1Cl)C(=O)O | 2.59
Cc1ccc2c(c1)c1c(n2CC(O)CNC(CO)(CO)CO)CCCC1 (configuration not stated) | -13.1
Cc1ccc2c(c1)c1c(n2CC(O)CNC2CCCC2)CCCC1 (configuration not stated) | 14.4
Cc1ccc2c(c1)c1c(n2CC(O)CN2CCOCC2)CCCC1 (configuration not stated) | 5.45
Cc1ccc2c(c1)c1c(n2CC(O)CN2CCCCCC2)CCCC1 (configuration not stated) | -2.65
Cc1cc(C(=O)COC(=O)c2ccc(N)cc2)c(C)n1-c1c(C)n(C)n(-c2ccccc2)c1=O | -9.39
CSc1nc(N2CCOCC2)cc(N2CCOCC2)n1 | 2.38
COc1ccc(Br)c(C(=O)NC2CCCC2)c1 | 2.12
CCC(CC)C(=O)NCc1ccc(OC)cc1 | 22.8
O=C1CN(C(=O)/C=C/c2cccc(Cl)c2)c2ccccc2N1 | 8.09
O=C(CS(=O)(=O)c1ccc(F)cc1)NCc1ccccc1 | -1.23
Cc1ccc(-c2nn(-c3ccccc3)cc2CSC(=N)N)cc1 | 17.4
OCc1cn(-c2ccccc2)nc1-c1ccc(-c2nn(-c3ccccc3)cc2CO)cc1 | -10.8
CNC(=O)NC(=O)COC(=O)c1ccccc1OCc1ccccc1 | 0.41

SMILES | inhibition [%]
C/C(=N/Nc1ccnc2cc(Cl)ccc12)c1ccc(O)cc1 | -22.6
CC(=O)N1CCC(=NNc2ccnc3cc(Cl)ccc23)CC1 | 0.99
Oc1ccc(/C=N/Nc2ccnc3cc(Cl)ccc23)c(O)c1 | -3.01
CCOC(=O)N1CCN(c2ccnc3cc(Cl)ccc23)CC1 | -0.34
C/C(=N\Nc1cccc2cccnc12)c1ccc(N)cc1 | 10.3
Oc1ccc(Nc2ccnc3cc(Cl)ccc23)cc1 | -4.09
Cc1noc(C)c1C(=O)NCCC1=CCCCC1 | 1.2
Cn1nnnc1SCCNC(=O)C1CCC(=O)N(Cc2ccc(Cl)cc2)C1 (configuration not stated) | -10.8
COc1ccc(NC(=O)C2CC(c3ccc(Cl)cc3)=NO2)cc1 (configuration not stated) | 7.66
Cc1ccc(OCC(O)CNC(C)c2ccccc2)cc1C (configuration not stated) | -6.36
COc1ccc(OCC(O)CNC(C)c2ccccc2)cc1 (configuration not stated) | 1.46
CC(NCC(O)COCc1ccc(Cl)cc1)c1ccccc1 (configuration not stated) | -6.47
NCC(O)COCCC12CC3CC(CC(C3)C1)C2 (configuration not stated) | -0.98
CC(C)c1ccc(OCC(O)CNC(C)c2ccccc2)cc1 (configuration not stated) | 1.07
COc1cccc(OCC(O)CNC(C)c2ccccc2)c1 (configuration not stated) | 6.91
O=C(CCC1CCCN(C(=O)c2cccc(F)c2)C1)N1CCN(c2ccccn2)CC1 (configuration not stated) | -7.6
O=C(CCNS(=O)(=O)c1ccccc1)OCC(=O)c1ccc(Br)cc1 | -3.69
COc1ccc(C2N(c3ccccc3)CCN2c2ccccc2)cc1O | -8.63
COc1ccccc1Cn1c(CCCO)nc2ccccc21 | 1.55
Oc1ccc(Cl)cc1CNCc1ccc(Cl)cc1 | 12.4
Oc1ccc(Cl)cc1CNn1cnnc1 | 9.93
CCOc1ccc(S(=O)(=O)NC(C)C(=O)NCc2ccccn2)cc1 (configuration not stated) | -3.4
